High-throughput results as filed in PubChem.
Rows were chosen to be rich in hits. Some 3.9% of all compounds tested hit in one or more screens of this group.
PLCg1 inh – PLC-gamma1 (human) inhibition, primary screen; 0.84% of 370,000 active; inhibition, % at 12.2 µM; purified PLC-gamma1, fluorogenic substrate, fluorescence; AID 720700; P19174
sPLA2-III inh – Inhibits HGIII-sPLA2 liposome hydrolysis, primary screen; Q9NZ20; QFRET BODIPY PC-A2 liposome hydrolysis, fluorescence; 0.56% of 370,000 active; inhibition, % at 12.2 µM;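 active = inhibition above mean plus 3 SD of compounds lying within the high and low control bounds, cut at about 19% in these data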;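 note: 0% = median of test compound wells and 100% = no enzyme DMSO wells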
Target sequence (Q9NZ20 whole entry, looked up): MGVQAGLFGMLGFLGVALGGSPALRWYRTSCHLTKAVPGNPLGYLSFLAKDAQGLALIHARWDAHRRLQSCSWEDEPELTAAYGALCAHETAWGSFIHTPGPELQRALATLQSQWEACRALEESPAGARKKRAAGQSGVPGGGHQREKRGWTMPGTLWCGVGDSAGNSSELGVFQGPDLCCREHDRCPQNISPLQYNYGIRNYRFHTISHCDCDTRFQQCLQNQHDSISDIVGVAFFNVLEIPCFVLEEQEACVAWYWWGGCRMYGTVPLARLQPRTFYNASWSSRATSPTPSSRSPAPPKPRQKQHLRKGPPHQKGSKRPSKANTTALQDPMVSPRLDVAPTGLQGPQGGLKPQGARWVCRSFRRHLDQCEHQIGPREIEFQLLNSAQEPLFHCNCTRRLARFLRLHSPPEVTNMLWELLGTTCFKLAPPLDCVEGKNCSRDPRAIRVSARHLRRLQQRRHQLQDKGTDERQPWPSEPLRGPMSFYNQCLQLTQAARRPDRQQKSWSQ
AHR act – human AHR activation | AHR-responsive luciferase reporter cells, luminescence | activation, % at 5 µM | P35869 | 2.5% of 320,000 active | AID 2796; in the data active = activation above about 47%;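 note: 0% = vehicle wells and 100% = reference agonist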
PLCb3 inh – blocks human PLC-beta3 enzyme activity | Purified PLC-beta3, fluorogenic substrate, fluorescence | inhibition, % at 12.2 µM | 0.18% of 370,000 active | AID 720704; in the data active = inhibition above about 11%;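 note: 0% = median of compound wells on plate and 100% = full blocker control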
HIF act – HIF pathway transcriptional activation; U2OS HRE-luciferase reporter, luminescence; normalized: DMSO 0%, desferrioxamine 100%; activation, % at 7.5 µM (by protocol); AID 1910; 0.32% of 300,000 active;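 active = mean activation of at least 10% of the iron chelator positive control signal, with at least half of replicates also reaching 10%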
CR mimetic SO – yeast age-related superoxide inhibition as caloric restriction mimetic; S. cerevisiae aged cells, superoxide DHE fluorescence; stronger effect = lower value; superoxide response (% of plate mean), % at 10 µM; 0.18% of 330,000 active; AID 2690;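 active = superoxide response under a set limit, about three screen SD below normal, cut at about 65% in these data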;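 note: yeast aged for seven days with compound at 30 °C before DHE staining; 100% = average MFI of all compound-treated wells on the plate with controls excluded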
PLCgamma1 ctr – inhibits human PLC-gamma1 in PLC-beta3 counter-screen; AID 743258; purified PLC-gamma1, fluorogenic substrate, fluorescence; inhibition, % at 12.3 µM; shares compounds with PLCg1 inh; 3.1% of 3,300 active
PLCbeta3 conf – confirmation of human PLC-beta3 inhibitors | purified PLC-beta3, fluorogenic substrate fluorescence | AID 743261 | shares compounds with PLCg1 inh | 1% of 3,300 active | inhibition, % at 12.3 µM; in the data active = inhibition above about 11%
Numbers without * were called inactive. Cut-off read from the data, not from the text of the source, unless noted: active = inhibition above about 9.5%; inactive = the rest.

Cc1cc(Cl)c(S(=O)(=O)N2CCCC2)cc1OCC(=O)NC1CCCCC1 was read as PLCg1 inh 7.4, sPLA2-III inh -7.3, AHR act 0.6, PLCb3 inh 11.5*, HIF act -0.5, CR mimetic SO 137.5, PLCgamma1 ctr 1.1 and PLCbeta3 conf -2.2.
O=C(CN1CCN(c2ccccc2)CC1)NC(=O)NCc1ccco1 was read as PLCg1 inh 10.7*, sPLA2-III inh 0.9, AHR act -1.8, PLCb3 inh 0.9, CR mimetic SO 83.5, PLCgamma1 ctr -6.2 and PLCbeta3 conf -3.8.
Screening O=[N+]([O-])c1ccc(CN2CCN(c3ccccc3)CC2)o1 returned PLCg1 inh 1.1, sPLA2-III inh 6.5, AHR act -2.7, PLCb3 inh -3.2, HIF act 1.6 and CR mimetic SO 101.0.
`CC(=O)Nc1c(C)nn(-c2ccc(C)c(C)c2)c1C` gave PLCg1 inh 9.6*, sPLA2-III inh 6.0, AHR act 7.9, PLCb3 inh 2.1, HIF act 0.1, CR mimetic SO 98.9, PLCgamma1 ctr -4.5 and PLCbeta3 conf -2.3.
`CCN1CCN(CCC(=O)Nc2ccc3c(c2)OCO3)CC1` gave PLCg1 inh 12.8*, sPLA2-III inh 15.7, AHR act 2.4, PLCb3 inh 8.9, HIF act 0.2, CR mimetic SO 99.6, PLCgamma1 ctr 3.3 and PLCbeta3 conf -6.4.
`COc1ccc2cc3cc(C(=O)Nc4ccc(F)cc4)sc3nc2c1` gave PLCg1 inh -17.7, sPLA2-III inh 9.7 and PLCb3 inh -36.9.
`Cc1nc2ccc(NC(=O)[C@H](C)N3C(=O)C4CC=CCC4C3=O)cc2s1` (stereo not given in full) gave PLCg1 inh 1.5, sPLA2-III inh 8.4, AHR act 0.6, PLCb3 inh 1.6 and CR mimetic SO 87.9.
Screening COc1ccc(C(NC(C)=O)c2cc(Cl)c3cccnc3c2O)cc1OC (stereo not given) returned PLCg1 inh -5.7, sPLA2-III inh 0.7, AHR act 0.6, PLCb3 inh -6.4, HIF act 3.7 and CR mimetic SO 80.1.
`CCC(C)CCCCNC1=NCCS1` (stereo not given) gave PLCg1 inh 1.2, sPLA2-III inh 5.1, AHR act -0.6, PLCb3 inh -3.5, HIF act 0.1 and CR mimetic SO 88.4.
For COc1ccc(C(=O)OCCN2CCN(C3CN(Cc4cn(Cc5cccc(F)c5)nn4)S(=O)(=O)C3)CC2)cc1OC (stereo not given) the results were PLCg1 inh 0.8, sPLA2-III inh 4.4 and PLCb3 inh 1.3.
For Cc1ccc(NC(=O)C2CC3CCC2C3)cc1 (stereo not given) the results were PLCg1 inh -0.8, sPLA2-III inh 13.3 and PLCb3 inh -1.1.
For Cc1nn2c(-c3ccccn3)ccnc2c1Cl the results were PLCg1 inh -3.4, sPLA2-III inh 6.0, AHR act 5.2, PLCb3 inh -9.5, HIF act 1.7 and CR mimetic SO 98.1.
For CN(CCc1ccccn1)C1CCCN(S(=O)(=O)c2ccc(F)c(Cl)c2)C1 (stereo not given) the results were PLCg1 inh 10.9*, sPLA2-III inh -6.8, AHR act 13.2, PLCb3 inh -7.2, HIF act -0.5, CR mimetic SO 78.2, PLCgamma1 ctr -4.9 and PLCbeta3 conf -3.2.
`Cc1ccccc1N(C)S(=O)(=O)c1ccc2[nH]cc(C(=O)NCC3CCCO3)c(=O)c2c1` (stereo not given) gave AHR act 2.6 and CR mimetic SO 102.3.
Screening COC(=O)Nc1ccccc1C(=O)N1CCCCC1 returned PLCg1 inh -4.5, sPLA2-III inh 1.1, AHR act 2.2, PLCb3 inh -3.4, HIF act -0.1 and CR mimetic SO 95.2.
For COC(=O)[C@]12C[C@H](CC(=O)N3CCSCC3)C(=O)N(CCC3=CCCCC3)C1=C[C@H](C1CCCC1)O[C@@H]2C the results were PLCg1 inh 0.2, sPLA2-III inh 0.2 and PLCb3 inh 4.2.
For Cc1c(NC(=O)C2CCCN2S(=O)(=O)c2ccccc2)c(=O)n(-c2ccccc2)n1C (stereo not given) the results were PLCg1 inh 4.7, sPLA2-III inh 8.7, AHR act -0.5, PLCb3 inh 13.5*, HIF act -0.5, CR mimetic SO 77.8, PLCgamma1 ctr 3.9 and PLCbeta3 conf -5.2.
Screening COc1ccc(S(=O)(=O)N2CCCCCC2)cc1C(=O)N(C)CC(=O)Nc1c(Cl)cccc1Cl returned PLCg1 inh 9.7*, sPLA2-III inh 0.0, AHR act -2.5, PLCb3 inh 2.2, HIF act 0.2, CR mimetic SO 100.3, PLCgamma1 ctr -2.4 and PLCbeta3 conf 3.4.
Screening Cc1ccc(COc2coc(CO)cc2=O)cc1 returned PLCg1 inh 8.1, sPLA2-III inh -0.1, AHR act 2.9, PLCb3 inh 11.6*, HIF act 2.4, CR mimetic SO 102.5, PLCgamma1 ctr -7.5 and PLCbeta3 conf -3.3.
For COc1cc(/C=N/NC(=O)[C@H](Cc2c[nH]c3ccccc23)NC(=O)OCC(C)C)cc([N+](=O)[O-])c1O the results were PLCg1 inh 13.6*, sPLA2-III inh -44.3, AHR act 3.7, PLCb3 inh 7.8, HIF act -0.7, CR mimetic SO 73.0, PLCgamma1 ctr 2.1 and PLCbeta3 conf 2.1.
C=C(C)c1ccccc1NC(=O)CCN1C(=O)c2ccccc2S1(=O)=O was read as PLCg1 inh 9.6*, sPLA2-III inh 1.9, AHR act 0.6, PLCb3 inh 1.1, HIF act -0.1, CR mimetic SO 93.8, PLCgamma1 ctr -0.8 and PLCbeta3 conf 2.1.
For O=C1CC(c2ccc(Cl)cc2)c2c(O)cc(O)cc2O1 (stereo not given) the results were PLCg1 inh 10.1*, sPLA2-III inh -16.6, AHR act 3.3, PLCb3 inh -0.9, HIF act -0.2, CR mimetic SO 104.7, PLCgamma1 ctr -6.5 and PLCbeta3 conf -2.9.
`C=CCCC(=O)N1CCC(C(=O)NCC2COc3ccccc3O2)CC1` (stereo not given) gave PLCg1 inh 0.1, sPLA2-III inh 0.3 and PLCb3 inh -1.4.
For CC(=O)OC[C@H]1O[C@@H](n2ccc(=O)[nH]c2=S)C(OC(C)=O)C1OC(C)=O (stereo not given in full) the results were PLCg1 inh 9.8*, sPLA2-III inh -8.0, AHR act 1.3, PLCb3 inh 2.2, HIF act -0.2, CR mimetic SO 109.1, PLCgamma1 ctr -0.4 and PLCbeta3 conf 0.8.
